Screening results as filed in PubChem.
Most compounds without a hit are left out; they make up all but 3.5% or so of the library.
TEAD-YAP block: TEAD-YAP interaction inhibition, primary screen, TEAD-YAP interaction inhibitor project, luminescence, HEK-TIYL cells | 640,000 compounds, 1.4% hits | TEAD-Gal4/YAP UAS-luciferase luminescence | inhibition, % at 9.12 µM | AID 1259422, 2018; in the data active = inhibition above about 32%
GPR151 ag: activators of human GPR151, primary screen, cell-based, PathHunter beta-arrestin, luminescence; activation, % at 11.2 µM; 650,000 compounds, 1% hits; PathHunter beta-arrestin GPR151 cells; G-protein coupled receptor 151 (Homo sapiens), Q8TDV0; in the data active = activation above about 4.9%
FBW7 activator: FBW7 E3 ligase activators, primary screen, biochemical, AlphaScreen, human. normalized activity (activation), % at 26.1 µM. F-box/WD repeat-containing protein 7 (Homo sapiens), Q969H0. AID 1259310, 2017. AlphaScreen FBW7–phospho-cyclin E peptide binding, activator screen. 650,000 compounds, 0.13% hits; in the data active = normalized activity above about 1.9%;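 also: purified mutant Fbw7 with reduced substrate affinity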
Target sequence (Q969H0 whole entry, looked up): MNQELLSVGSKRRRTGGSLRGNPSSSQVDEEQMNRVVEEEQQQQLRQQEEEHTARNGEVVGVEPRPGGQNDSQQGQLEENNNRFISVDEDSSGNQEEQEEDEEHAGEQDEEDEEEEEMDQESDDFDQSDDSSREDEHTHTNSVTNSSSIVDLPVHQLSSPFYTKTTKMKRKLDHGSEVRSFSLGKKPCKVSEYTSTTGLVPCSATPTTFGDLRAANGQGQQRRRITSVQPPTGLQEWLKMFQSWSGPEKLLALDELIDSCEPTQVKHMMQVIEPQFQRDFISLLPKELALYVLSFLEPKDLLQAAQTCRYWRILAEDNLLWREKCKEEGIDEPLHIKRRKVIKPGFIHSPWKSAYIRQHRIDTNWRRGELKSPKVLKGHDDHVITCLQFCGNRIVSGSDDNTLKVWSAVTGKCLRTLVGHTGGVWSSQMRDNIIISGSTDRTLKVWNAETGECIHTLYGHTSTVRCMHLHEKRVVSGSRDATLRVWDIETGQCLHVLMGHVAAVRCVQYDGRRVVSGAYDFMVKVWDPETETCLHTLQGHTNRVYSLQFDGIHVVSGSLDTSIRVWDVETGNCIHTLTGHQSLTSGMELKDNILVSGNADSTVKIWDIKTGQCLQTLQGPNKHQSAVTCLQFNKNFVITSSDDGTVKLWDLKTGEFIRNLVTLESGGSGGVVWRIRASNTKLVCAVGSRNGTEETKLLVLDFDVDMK
MITF primary: MITF inhibitors, primary screen, biochemical, AlphaScreen, human. Microphthalmia-associated transcription factor (Homo sapiens), O75030. AlphaScreen MITF homodimerization, bead proximity signal. inhibition, % at 2.6 µM. 650,000 compounds, 0.91% hits. AID 1259374, 2018; in the data active = inhibition above about 50%
MITF confirm: MITF inhibitors, retest of hits, confirmation, biochemical, AlphaScreen, triplicate. 4,700 compounds, 16% hits. AlphaScreen MITF homodimerization, biotin/His-MITF beads. inhibition, % at 2.6 µM. shares compounds with MITF primary;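 active = inhibition above a cutoff derived from the DMSO control wells, cut at about 28% in these data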;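 also: inhibitors lower the bead chemiluminescence by keeping MITF from dimerizing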
AlphaScreen DR: AlphaScreen optical interference compounds, dose response, counter-screen, biochemical, HTS | shares compounds with MITF primary | IC50, µM | AlphaScreen optical interference counterscreen, cell-free | 480 compounds, 6% hits; call rule not given here
AlphaScreen intf2: AlphaScreen optical interference compounds, counter-screen for MITF inhibitor project, biochemical, triplicate. AID 1259376, 2018. inhibition, % at 2.6 µM. 4,700 compounds, 7.6% hits. LysRS AlphaScreen counterscreen, signal interference. shares compounds with MITF primary;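 active = inhibition above a cutoff derived from the DMSO control wells, cut at about 30% in these data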
Of the large screens only hits and unclear results are named; the others gave an inactive call (follow-up assays come after a bar, where shown).

COc1cc(C2C(C(=O)OCCOc3ccccc3)=C(C)NC3=C2C(=O)CC(C)(C)C3)ccc1OCc1ccccc1 (stereo unspecified)	none
CC(=O)N(CN1C(=O)C2C3C=CC(C3)C2C1=O)c1ccc(C)cc1 (stereo unspecified)	none
COc1cccc(CN2CCN(C3CCCCC3OC)CC2)c1OC (stereo unspecified)	MITF primary 74 | MITF confirm inactive | AlphaScreen intf2 inactive
CC(C)CC(=O)N1CCN(Cc2ccccc2C(F)(F)F)CC1	MITF primary 58.4 | MITF confirm inactive | AlphaScreen intf2 inactive
CCOC(=O)C1(Cc2ccccc2)NC(c2cccs2)C2C(=O)N(CC)C(=O)C21 (stereo unspecified)	none
CCN1CCN(C(=O)C2CCN(Cc3ccc(Cl)c(Cl)c3)CC2)CC1	MITF primary 63 | MITF confirm inactive | AlphaScreen intf2 inactive
Cc1c(C(=O)N2CCC(Cc3ccccc3)CC2)sc2ncn(CC(=O)N3CCCCC3C)c(=O)c12 (stereo unspecified)	none
O=[N+]([O-])c1cccc(CN2CCC(N3CCN(c4ccccc4)CC3)CC2)c1	MITF primary 74.1 | MITF confirm inactive | AlphaScreen intf2 inactive
Cc1ccc(C)n1C(Cc1c[nH]c2ccccc12)C(=O)O (stereo unspecified)	MITF primary 87 | MITF confirm 73 | AlphaScreen DR inactive | AlphaScreen intf2 inactive
CCN(CC)c1cc(-c2ccccn2)nc(-c2ccccc2)n1	none
C/C=C/CSC1=C(C#N)C(c2sccc2C)C(C(C)=O)=C(C)N1 (stereo unspecified)	none
O=C(CSc1nnc(-c2ccco2)o1)Nc1ccc(Br)cn1	none
COC(=O)c1ccccc1OCCCOc1ccc(C)cc1OC	none
CCOc1ccc(OCCCCN2CCNCC2)cc1	MITF primary 65 | MITF confirm inactive | AlphaScreen intf2 inactive
Cc1nn(C(C)C(=O)NCc2ccc(Cl)cc2)c(=O)c2cc3sccc3n12 (stereo unspecified)	none
Cc1ccn2c(C(=O)N/N=C\c3ccccc3[N+](=O)[O-])c(C)nc2c1	none
COc1cc(C)c(NC(=O)Cn2cc(C(C)=O)c3ccccc32)cc1C	none
C=CCOc1ccc(CNC2CCCCC2)cc1OC	none
CCOC(=O)c1c(SCc2ccc(Br)cc2)nc(=O)[nH]c1C	none
CCN(CC)C(=O)C1CCCN(Cc2cccc(OC)c2)C1 (stereo unspecified)	MITF primary 56 | MITF confirm inactive | AlphaScreen intf2 inactive
CCc1ccc(CN2CCN(C3CCCCC3)CC2)cc1	MITF primary 62 | MITF confirm inactive | AlphaScreen intf2 inactive
O=[N+]([O-])c1ccc(N2N=C(c3ccccc3)CC2c2ccccc2)cc1 (stereo unspecified)	none
O=C(NNC(=S)Nc1ccccc1C(F)(F)F)c1ccccn1	MITF primary 112.9 | MITF confirm 103.6 | AlphaScreen intf2 100.2
COc1ccc(S(=O)(=O)N2CCCCC2)cc1NC(=O)c1cc(C)nc2ccccc12	none
COc1cccc(CN2CCN(Cc3cc(OC)c(OC)c(OC)c3)CC2)c1OC	MITF primary 62 | MITF confirm inactive | AlphaScreen intf2 inactive
O=C(NCc1ccco1)C1CCN(Cc2cccc(Cl)c2Cl)CC1	MITF primary 51 | MITF confirm inactive | AlphaScreen intf2 inactive
COc1cc2cc3c(N)c(C(=O)Nc4sc(C)c(C)c4C#N)sc3nc2cc1OC	MITF primary 62 | MITF confirm 70 | AlphaScreen DR inactive | AlphaScreen intf2 inactive
O=S(=O)(c1ccc(F)cc1)N1CCN(Cc2cccc(Cl)c2)CC1	MITF primary 59.6 | MITF confirm inactive | AlphaScreen intf2 inactive
COc1cc(C(=O)N2CCN(Cc3cccc(F)c3)CC2)cc(OC)c1OC	MITF primary 53.6 | MITF confirm inactive | AlphaScreen intf2 inactive
COc1cc2c(cc1OC)n(CC(=O)Nc1ccccc1C)n1c(C)cc(=O)nc21	none
c1cncc(CN2CCN(Cc3ccco3)CC2)c1	MITF primary 75.2 | MITF confirm inactive | AlphaScreen intf2 inactive
CCOC(=O)C(=O)Nc1nc(-c2ccc3c(c2)CCN3C(=O)C(C)(C)C)c(C)s1	none
Cn1c(SCC(=O)Nc2ccc3[nH]c(=O)[nH]c3c2)nnc1-c1ccncc1	none
CC1CCN(Cc2ccc(-c3nnn(CC(=O)Nc4ccc(F)cc4)n3)cc2)CC1	MITF primary 87.9 | MITF confirm inactive | AlphaScreen intf2 inactive
Cc1ccc2[nH]c(=O)c3cc(C(=O)N4CCN(C)CC4)sc3c2c1	none
O=C(Nc1ccc(-c2nc3ccc(NC(=O)c4ccccc4)cc3[nH]2)cc1)c1ccccc1	none
COc1ccccc1N1CCN(CCCOc2ccc(F)cc2)CC1	MITF primary 60 | MITF confirm inactive | AlphaScreen intf2 inactive
COC1(OC)N=C(N)C2(C#N)C(c3ccc(F)cc3)C12C#N (stereo unspecified)	MITF primary 55 | MITF confirm inactive | AlphaScreen intf2 inactive
CN(C)/C=C/C=C/C(=O)C1CCC/C(=C\C=C\N(C)C)C1=O (stereo unspecified)	MITF primary 70.4 | MITF confirm 62.7 | AlphaScreen DR inactive | AlphaScreen intf2 inactive
Cc1sc(NC(=O)CN(Cc2ccc(F)cc2)C(=O)C(C)(C)C)c(C(N)=O)c1C	MITF primary 68 | MITF confirm inactive | AlphaScreen intf2 inactive
COc1ccc(C)cc1Nc1cnn(C23CC4CC(CC(C4)C2)C3)c(=O)c1Cl	none
CCc1ccc(-c2cc(C(=O)Nc3cc(C(=O)OC)cc(C(=O)OC)c3)c3ccccc3n2)cc1	MITF primary 53 | MITF confirm inactive | AlphaScreen intf2 inactive
COc1cc(OC)c(OC)cc1CN1CCN(Cc2ccc(SC)cc2)CC1	MITF primary 52 | MITF confirm inactive | AlphaScreen intf2 inactive
Cc1ccc(C(C)C)c(OCCN(C)C)c1	MITF primary 54 | MITF confirm inactive | AlphaScreen intf2 inactive
O=C(Nc1ccc2oc(-c3ccc(Cl)c(Cl)c3)nc2c1)c1cccc(Br)c1	none
CCOC1(OCC)N=C(N)C2(C#N)C(c3ccc(NC(C)=O)cc3)C12C#N (stereo unspecified)	MITF primary 55 | MITF confirm inactive | AlphaScreen intf2 inactive
Cc1ccc(C(C)(C)C)c(OCCOCCN(C)C)c1	MITF primary 68.0 | MITF confirm inactive | AlphaScreen intf2 inactive
CCN1CCN(C(=O)c2ccc(N3CC4CC(C3)c3cccc(=O)n3C4)c(NC(=O)c3cc(OC)ccc3Br)c2)CC1 (stereo unspecified)	none
c1ccc(-c2ccc(OCCN3CCNCC3)cc2)cc1	MITF primary 55.5 | MITF confirm inactive | AlphaScreen intf2 inactive
C/C=C/c1ccc(OCCCCNCCN(C)C)c(OC)c1	none
